Assay outcomes as filed in PubChem.
JMJD2A Tudor inh – inhibitors of human JMJD2A Tudor domain | AlphaScreen JMJD2A-Tudor / H3K4me3 peptide binding | Potency, µM (top dose mostly 114 µM), inactives show at the highest dose activity change, negative = inhibition, hits mostly inhibitors | actives 4.4% (n = 390,000) | AID 504339; further: potency means the concentration at half of the fitted maximal effect; on the % scale 0 is the no-effect control and ±100 the full control effect; nearly all actives have a fitted effect of over 50% in size
BAZ2B inh – blocks human BAZ2B | Potency, µM (highest dose often 114 µM), for the others: at the highest dose activity change, negative = inhibition, usual class: inhibitors | actives 4.4% (n = 360,000) | AlphaScreen BAZ2B-H3K14Ac peptide displacement | Q9UIF8; further: potency means the concentration at half of the fitted maximal effect; on the % scale 0 is the no-effect control and ±100 the full control effect; nearly all actives have a fitted effect of over 60% in size
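AlphaScreen displacement of biotin-H3(5-23)K14Ac peptide (50 nM final) from BAZ2B (50 nM final) in PBS pH 7.4, 0.01% Tween-20; complex preformed 30 min RT, then compounds (top 110 uM) 30 min RT, beads 20 min dark.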
PLK1 PBD block – blocks phosphopeptide binding to human PLK1 polo-box domain | AID 720504 | P53350 | Potency, µM, for inactives: max response, negative = inhibition, hits mostly inhibitors | Plk1 PBD binding of FITC phosphopeptide, fluorescence polarization | actives 2.8% (n = 360,000); further: potency means the concentration at half of the fitted maximal effect; series mostly up to about 57 µM; on the % scale 0 is the no-effect control and ±100 the full control effect; nearly all actives have a fitted effect of over 65% in size
Target sequence (P53350 whole entry, looked up, the tested form may be a part): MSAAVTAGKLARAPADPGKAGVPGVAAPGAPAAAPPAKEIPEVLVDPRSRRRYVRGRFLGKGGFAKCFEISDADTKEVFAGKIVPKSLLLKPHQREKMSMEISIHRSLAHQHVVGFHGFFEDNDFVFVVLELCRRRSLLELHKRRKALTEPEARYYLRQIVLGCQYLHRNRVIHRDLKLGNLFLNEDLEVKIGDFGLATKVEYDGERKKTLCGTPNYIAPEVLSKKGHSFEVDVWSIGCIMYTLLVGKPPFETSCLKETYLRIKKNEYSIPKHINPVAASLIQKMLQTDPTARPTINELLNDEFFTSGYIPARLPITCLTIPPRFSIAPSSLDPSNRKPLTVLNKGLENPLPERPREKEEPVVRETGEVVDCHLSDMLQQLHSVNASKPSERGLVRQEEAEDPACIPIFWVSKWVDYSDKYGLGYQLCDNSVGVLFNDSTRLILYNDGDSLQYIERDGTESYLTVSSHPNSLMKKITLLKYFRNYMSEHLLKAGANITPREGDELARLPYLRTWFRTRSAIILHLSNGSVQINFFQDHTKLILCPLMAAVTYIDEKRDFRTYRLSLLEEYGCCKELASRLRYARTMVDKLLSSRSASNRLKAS
PI5P4K alpha inh – PI5P4K alpha (human) kinase inhibition; actives 1.2% (n = 330,000); max response, %; PI5P4Kalpha enzyme, ADP-Glo luminescence, 60 min; stronger effect = lower value; P48426; active means max response of -50% or lower; inconclusive means between -30% and -50%; inactive means -30% or higher; further: value at the top dose of about 77 µM; on the % scale 0 is the no-effect control and ±100 the full control effect
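Single end-point luminescence (ADP-Glo) quantified ADP from PI5P4Kalpha turnover; ATP 5 microM final, 1 h at RT, 0.1% CHAPS and 0.28 mM EGTA in HEPES pH 7.4.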
G9a inh – G9a (human) methyltransferase inhibition. actives 8.8% (n = 350,000). Potency, µM (titrated, usually from 102 µM), for inactives: at the top dose activity, negative = inhibition, most hits filed as inhibitors. G9a H3K9 monomethylation, AlphaScreen, 2 h. AID 504332. Q96KQ7; further: potency means the concentration at half of the fitted maximal effect; on the % scale 0 is the no-effect control and ±100 the full control effect; nearly all actives have a fitted effect of over 75% in size
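AlphaScreen detection with an anti-monomethyl H3K9 antibody quantified product after a 2 h room-temperature reaction containing 500 nM biotinylated H3K9 peptide, 20 µM SAM and 20 nM enzyme, which had been preincubated 15 min with compound.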
HP1b chromo inh – blocks HP1-beta chromodomain binding to methylated histone tails; P83916; AlphaScreen HP1-beta / biotin-H3K9me3 peptide binding; Potency, µM (top dose mostly 114 µM), for inactives: top-dose activity change, negative = inhibition, most hits filed as inhibitors; actives 0.56% (n = 390,000); further: potency means the concentration at half of the fitted maximal effect; nearly all actives have a fitted effect of over 70% in size
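Compound inhibition of the preformed complex between 50 nM HP1-beta and 50 nM biotinylated H3K9me3 peptide was read by AlphaScreen. Buffer was PBS pH 7.4 with 0.01% Tween-20. Incubations ran 30 min at room temperature, with 10 ug/mL donor/acceptor beads.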
* marks the source's active call; other numbers are inactive results; ? = inconclusive; . = no result given; [ ] = another dose, or the depositor's remark. An excerpt weighted towards active compounds, which were near 12% of everything screened. Unless noted, the call rests on the fitted dose curve; in most records, active means well fitted curve in the direction sought with a large enough effect; inconclusive means small, poorly fitted or top-dose-only effect, or another doubt; inactive means no such curve, though single readings can be large; an effect the other way counts as inactive or inconclusive.

SMILES	JMJD2A Tudor inh	BAZ2B inh	PLK1 PBD block	PI5P4K alpha inh	G9a inh	HP1b chromo inh
Cc1ccnc(Nc2nc(-c3ccc(O)cc3)cs2)c1	?	?	-12%	-7	?	-14%
O=C(CC1C(=O)NCCN1Cc1ccccc1)NC1CCCCCC1 (configuration not stated)	-26%	-10%	-24%	-1	18%[59 µM]	19%
CS(=O)(=O)c1ccc2nc(NC(=O)CN3CCN(Cc4ccccc4)CC3)sc2c1	?	-5%	-3%	.	13µM*	17%
C#C[C@]1(OC(C)=O)CC[C@H]2[C@@H]3CCC4=C/C(=N/O)CC[C@@H]4[C@H]3CC[C@@]21CC	.	.	.	.	-43%[12.7 µM]	.
O=C(Nc1ccccc1)c1cc(C2CCCCN2C(=O)CCc2ccccc2)on1 (configuration not stated)	.	.	4%	2	.	.
CC(=O)N1c2ccc(S(=O)(=O)N3CCN(c4ccc(C)cc4C)CC3)cc2CC1C (configuration not stated)	-13%	-16%	.	.	-24%[59 µM]	24%
Cc1ccc(C(=O)/C=C/NCc2ccc(F)cc2)cc1	-11%[57.1 µM]	-6%	-12%	6	-11%[59 µM]	21%
Cc1ccc(N=Nc2[nH]c3ccccc3c2O)cc1	?	56µM*	-21%	0	14µM*	32%
Cc1ccc(CN(Cc2ccco2)C(=O)c2cccc(C)c2)cc1	-15%	41%	.	.	-13%[59 µM]	56%
Cc1c(O)c2ccccc2n(-c2ccccc2)c1=O	-1%	.	0%	-1	.	12%
CCN(CC)S(=O)(=O)c1ccc(N=Nc2c(N)[nH]c(=O)[nH]c2=O)cc1	-7%	-10%	-8%	-67*	-6%	20%
CCc1cccc(NC(=O)C2CCCN(S(=O)(=O)c3cccnc3)C2)c1 (configuration not stated)	7%	-16%	6%	-7	43%	51%
CN(CC(=O)Nc1ccc(Cl)cc1)CC(=O)N1CCc2ccccc21	.	.	3%	2	.	.
COc1ccc(Br)cc1CN(C)CC(=O)Nc1cccc(S(=O)(=O)N2CCCC2)c1	25µM*	.	6%	-1	.	?
C#CCOCCOCCOCCNc1nc(N2CCN(C(=O)[C@H]([C@@H](C)CC)n3cc([C@@H](N)Cc4ccc(O)cc4)nn3)CC2)nc(N2CCN(C(=O)[C@H]([C@@H](C)CC)n3cc([C@@H](N)CC(C)C)nn3)CC2)n1	45µM*	?	-10%	18	-19%[59 µM]	22%
O=[N+]([O-])c1ccc(Sc2ccc(Cl)c(Cl)c2)nc1	?	22µM*	-5%	.	?	-23%
Clc1ccc(Cn2cc3c(n2)-c2cc4ccccc4n2C3)cc1	4%[57.1 µM]	.	.	.	.	37%[57 µM]
COc1ccc(Br)cc1CN1CCCCCC1	22µM*	?	-12%	0	32µM*	-24%
CCCC(=O)NC(NC1CCS(=O)(=O)C1)C(Cl)(Cl)Cl (configuration not stated)	-16%[11.4 µM]	-4%	27µM*	-7	.	-16%
CCOC(=O)c1ccc(N2C(=O)c3n[nH]c(-c4ccco4)c3C2c2ccc([N+](=O)[O-])cc2)cc1 (configuration not stated)	?	40µM*	5%	-23	?	-25%
Cc1ccc(S(=O)(=O)CC(O)COc2ccc(C#N)cc2)cc1 (configuration not stated)	-11%	4%	-2%	-3	23%[59 µM]	6%
O=S1(=O)CCN(Cc2ccccc2C(F)(F)F)CC1	-19%	-19%	-3%	5	-6%	28%
CN(C)c1ncnc2ccc(-c3cccc(C#N)c3)cc12	.	.	.	.	-8%[0.501 µM]	.
COc1ccc(C)cc1NC(=O)CNC(=O)[C@@H]1Cc2ccccc2CN1	-12%	-6%[57.1 µM]	-6%	0	45µM*	29%
Clc1ccc(/C=N/c2c(-c3ccc(Cl)cc3)nc3n2CCS3)cc1	?	?	-1%	19	35µM*	-31%
SMILES	JMJD2A Tudor inh	BAZ2B inh	PLK1 PBD block	PI5P4K alpha inh	G9a inh	HP1b chromo inh
O=C(NCSc1ccnc(SCNC(=O)c2ccc(F)cc2)n1)c1ccc(F)cc1	-29%	-30%	-8%	.	2.8µM*	20%
CC(C)(C)c1ccccc1OCCOCCNCc1ccccc1	22µM*	79µM*	-7%	15	14µM*	?
Cc1ccc(-n2c(-c3ccccc3)n[nH]c2=S)cc1	2.2µM*	?	?	9	0.89µM*	-23%
COC(=O)c1cc(-c2cccc([N+](=O)[O-])c2)c2c(=O)[nH]c(=O)n(C)c2n1	-31%	-6%	30µM*	-10	19%	4%
CCc1cc2c(N3CCCCC3)ncnc2s1	-8%	0%	-3%	0	50µM*	63%
Cn1c(=O)cc(OCC(=O)N2CCN(c3ccc(F)cc3)CC2)c2ccccc21	-10%	-20%	.	.	-8%[59 µM]	27%
CC1CCc2nc3ccc(S(=O)(=O)N4CCC(C(=O)N5CCCCCC5)CC4)cc3c(C(=O)O)c2C1 (configuration not stated)	-16%	-21%	6%	0	45µM*	-8%
N#Cc1ccc(CN2CCC3(CC2)CCN(C(=O)c2cc(C(F)(F)F)cc(C(F)(F)F)c2)CC3)cc1	.	.	.	.	-9%[12.7 µM]	.
Cc1ccc(N2CCC3CC2c2cc(-c4ccc(C(F)(F)F)cc4)ccc23)cc1 (configuration not stated)	.	.	2%	4	.	.
Cc1noc(C)c1-c1cccc(-c2nn3c(=O)cc(N4CCNCC4)nc3s2)c1	-26%	.	.	.	.	.
NS(=O)(=O)c1cccc(NC(=O)c2cccs2)c1	-24%[11.4 µM]	-2%	13µM*	-27	3%[12.7 µM]	-10%
Clc1ccc(-c2nnnn2-c2ccc(Cl)cc2)cc1	24%	10%	-7%	-8	-2%	55%
CCOC(=O)Cc1csc(CC(N)=O)n1	-12%	-24%	-6%	-2	50µM*	21%
O=C(O)CC1S/C(=N/N=C/c2ccccn2)NC1=O (configuration not stated)	79µM*	45µM*	-6%	-10	-4%	59%
COc1ccc(C(=O)Nc2ccc(C(=O)N3CCCCC3C)cc2)c(OC)c1OC (configuration not stated)	-10%	-2%	-6%	1	-6%	20%
c1ccc(CN(Cc2ccco2)C(c2ccncc2)c2nnnn2C2CCCC2)cc1 (configuration not stated)	?	?	?	.	20µM*	-3%
O=C(Nc1ccccc1C(=O)N1CCCCC1)c1cccs1	0%	-3%	-5%	2	.	27%
CCOC(=O)C1C(=O)CC(C)(O)C(C(=O)OCC)C1c1ccco1 (configuration not stated)	-19%[11.4 µM]	9%	3.4µM*	-30	-34%[12.7 µM]	-17%
Oc1ccc(-c2cn3ccccc3n2)cc1O	25µM*	79µM*	-1%	-14	2µM*	?
COCCNC(=O)/C(C#N)=C/c1cccc(/C=C(\C#N)C(=O)NCCOC)c1	-11%	-3%	?	-3	-9%[59 µM]	0%
